Measured values from PubChem BioAssay (EPA / NIEHS).
Calls of active or inactive are those of the source. Rule for the calls: active = hit-call score of the fitted dose curve at least 0.9, where 1 is the maximum; inactive = score below 0.9.

Assay: UKN2_HCS_IMR90_neural_migration: University of Konstanz (UKN) Leist Lab Neural Crest Cell Migration Assay in human induced IMR90 Pluripotent Stem Cells (UKN2) (AID 2284204)
Conditions: actives raise or lower the signal
Procedure: UKN2_HCS_IMR90 is a cell-based, multiplexed-readout assay screening for neural crest cell migration and cell viability that uses IMR90 (neural crest cells differentiated from iPSC), a human embryo cell line, with measurements taken at […] after chemical dosing in a microplate: 96-well plate. UKN2, also known as cMINC, is an assay that uses IMR90 cells (neural crest cells differentiated from iPSC) as a model of neural crest cell migration. 24 hr after cell seeding, cell migration was initiated and proceeded for 24 hr. Then, chemical was applied, and after 24 hr of exposure migration and viability were assessed using high-content imaging of cells stained with calcein-AM and Hoechst H-33342.UKN2_HCS_IMR90_neural_migration is an assay component measured from the UKN2_HCS_IMR90 assay. It is designed to make measurements of neural crest cell migration, a form of morphology reporter, as detected with Fluorescence intensity signals by HCS Fluorescent Imaging.The assay endpoint UKN2_HCS_IMR90_neural_migration was analyzed with bidirectional fitting relative to DMSO as the negative control and baseline of activity. Using a type of morphology reporter, gain or loss-of-signal activity can be used to understand developmental effects. To generalize the intended target to other relatable targets, this assay endpoint is annotated to the neurodevelopment intended target family, where the subfamily is neural crest cell migration.
The wells are coated with PLO/laminin/fibronectin. Then, silicone stoppers are placed into the wells of a 96-well plate. Cells are seeded around the stoppers and allowed to attach for 24 hours. Day 0: The silicone stoppers are removed and the medium is replaced with pre-warmed, fresh N2-S medium containing the cytokines EGF and FGF. Cells are allowed to migrate into the cell free area. Day 1: 25 ul of the 5x concentrated toxicants are added to the wells. The cells plus toxicants are incubated for 24 h. Day 2: Cells are stained with calcein-AM and Hoechst (H-33342) for 30 min before imaging with a high content imaging microscope. Quantification of migration and viability is done by high content imaging analysis.

Row | SMILES | AC50 | outcome
1 | CCCCNC(=O)n1c(NC(=O)OC)nc2ccccc21 | 10 µM (active) | –
2 | C=CC1(C)OC(=O)N(c2cc(Cl)cc(Cl)c2)C1=O (stereo unspecified) | – | inactive
3 | COC(=O)N(OC)c1ccccc1COc1ccn(-c2ccc(Cl)cc2)n1 | 29.2 µM (active) | –
4 | CC(C)(C)c1ccc(CSc2cnn(C(C)(C)C)c(=O)c2Cl)cc1 | – | inactive
5 | CCOc1cc(Oc2ccc(C(F)(F)F)cc2Cl)ccc1[N+](=O)[O-] | – | inactive
6 | Cc1ccc(-c2c(Cl)nc(C#N)n2S(=O)(=O)N(C)C)cc1 | – | inactive
7 | N#Cc1nn(-c2c(Cl)cc(C(F)(F)F)cc2Cl)c(N)c1S(=O)C(F)(F)F (stereo unspecified) | 21.3 µM (active) | –
8 | CN(C)C(=S)SSC(=S)N(C)C | 1.72 µM (active) | –
9 | CCCCOC(=O)c1ccccc1C(=O)OCCCC | – | inactive
10 | CO/C=C(/C(=O)OC)c1ccccc1Oc1cc(Oc2ccccc2C#N)ncn1 | – | inactive
11 | CCCCC(CC)COC(=O)c1ccccc1C(=O)OCC(CC)CCCC (stereo unspecified) | – | inactive
